ROC1-CUL1 inh – inhibitors of human ROC1-CUL1 ubiquitin ligase activity; in vitro K48 di-Ub FRET, acceptor:donor ratio, 45 min; AID 1347404; P62877+Q13616; inhibition, % at 10 µM; 140,000 compounds, 0.6% hits; in the data active means inhibition above about 25%
Starred values were filed as active, the others as inactive. This excerpt belongs to a sample that is enriched for hits.

SMILES	ROC1-CUL1 inh
C[n+]1c2cc3ccccc3cc2n2nc3c(cc21)c1cccc2cccc3c21	97*
O=C(CN1C(=O)CCSc2ccc(S(=O)(=O)N3CCCC3)cc21)Nc1cccc(Cl)c1	-7
CSC1=N/C(=C\c2ccc(C(=O)O)cc2)C(=O)S1	50*
Cc1ccsc1/C=C1/C(=O)NC(=S)N(c2cccc(Cl)c2Cl)C1=O	54*
CCN=C1CC=C(Br)C=C(C(=O)/C=C/c2ccc(Br)cc2)C1=O	94*
Cc1ccc(-c2nn3c(N)c(C=C4C=Nc5ccccc54)c(=O)nc3s2)cc1	2
COc1ccccc1/C=C/c1c(C#N)c(=O)oc2ccc(C)cc12	1
COc1ccccc1CNC(=O)c1oc2ccc3c(c2c1C)C(=O)CC(C)(C)O3	-7
O=C1NCCC/C1=N\Nc1cc(OCc2ccccc2)ccc1F	0
Cc1cc(C)c(/C=C/c2onc(C)c2S(=O)(=O)N2CCC(C(=O)NCCc3ccccc3)CC2)c(C)c1	-2
FC(F)(F)c1cccc(CN2CCCC(c3ccnc(SCCN4CCCC4)n3)C2)c1 (configuration not stated)	3
Cc1nc2ncc3c(=O)n(N4CCN(C)CC4)ccc3n2n1	-2
CCOc1cc(/C=C2\C(=O)N(c3ccccc3)C(=S)N2c2ccc(CC)cc2)c(Br)cc1O	3
COC(=O)c1cc(NC(=O)Cc2cccs2)ccc1O	-6
Cc1cccc(C)c1NC(=O)CN1C(=O)S/C(=C\c2cccn2-c2cccc(C(=O)O)c2)C1=O	-3
CCOc1cc(C=C2C(=O)NC(=S)NC2=O)cc(Br)c1OCc1ccc(C(=O)O)cc1	4
NS(=O)(=O)c1ccc(-c2ccc(/C=C3\C(=O)NC(=S)N(c4cccc5ccccc45)C3=O)o2)cc1	5
COC(=O)c1cc(NC(=O)Cc2cccs2)cc(C(=O)OC)c1	56*
CC(NC(=O)CCC1CCCCC1)C1CCCO1 (configuration not stated)	-6
C=CCN(C(C)=O)c1nc(-c2ccccc2)c(-c2ccccc2)s1	-2
NC(=S)N(CCC(=O)O)c1ccc2[nH]c(=O)oc2c1	-1
COC(=O)c1ccc(C2c3sc4nc(C)cc(C)c4c3OC(=N)C2C#N)cc1 (configuration not stated)	2
Cc1ccc(S(N)(=O)=O)cc1NC(=O)Nc1ccc(Cl)c(Cl)c1	3
CC(Oc1ccccc1Cl)C(=O)N1CCN(CCc2ccccn2)CC1 (configuration not stated)	2
O=C1C=CC2(c3ccccc3-c3ccccc32)S(=O)(=O)C1	61*
SMILES	ROC1-CUL1 inh
Cc1cc2c3c(c1)C1C=CCC1C(c1ccc(Br)cc1)N3CC1CC=CC21 (configuration not stated)	-5
COc1cc(N2CCCC2)c(OC)cc1/C=C1\SC(=O)N(Cc2ccc(C)cc2)C1=O	-13
COc1ccc(CC2(CCC(=O)N3CCN(c4cccc(C)c4C)CC3)CCC(=O)N2)c(F)c1 (configuration not stated)	3
O=C1/C(=C/c2ccc(O)c(O)c2)Oc2ccccc21	97*
C=CCOc1ccc(/C=C2\SC(=S)N(c3ccc(OC)cc3)C2=O)cc1OCC	23
O=C(Nc1cc(-c2nc3ccccc3o2)ccc1Cl)c1ccc(Br)o1	3
COCCN1C(=O)CC(CC(=O)N(C)Cc2n[nH]c3c2CCCCC3)(c2ccccc2F)C1=O (configuration not stated)	2
Cc1ccc(-c2csc3nc4ccccc4n23)cc1	-8
COc1cc2nc(N(C)C)c(CNCc3cccc(F)c3)cc2c(OC)c1OC	6
O=C1c2ccccc2-c2c1c(O)c(O)c(-c1ccccc1)c2-c1ccccc1	102*
CCOc1cc(/C=C2/C(=O)NN(c3ccc(Cl)cc3)C2=O)cc(I)c1OC	39*
COc1cc(CC2=NC(=O)N(CC(=O)Nc3ccc(C)cc3)C2=O)cc(Cl)c1OCc1cccc(C(=O)O)c1	45*
COc1ccccc1C(=O)NCc1ccc(C)cc1	-2
CC(Oc1ccc(Br)cc1Br)C(=O)NCCO (configuration not stated)	-1
Cn1c(=O)c2c(nc3[nH]c(C(C)(C)C)cn32)n(C)c1=O	-4
Cc1ccc([C@H]2Nc3ccc(S(=O)(=O)Nc4cccc(Cl)c4C)cc3[C@H]3C=CC[C@H]32)cc1	3
CC1=NN(c2ccccc2)C(=O)/C1=C\c1ccc(C(C)(C)C)cc1	40*
O=C(O)c1cccc(-c2ccc(/C=C3\SC(=S)N(c4cccc(F)c4)C3=O)o2)c1	94*
CC(C)OC(=O)c1ccc(-c2ccc(/C=C3/C(=O)NN(c4ccccc4)C3=O)o2)cc1	3
CCOC(=O)c1cc(-c2ccc([N+](=O)[O-])cc2)n(NC(=O)COc2ccccc2C)c1C	0
O=c1oc2c(cc(NS(=O)(=O)c3ccc(Br)cc3)c3ccccc32)s1	2
CCC1(N)C(=O)c2ccccc2C1=O	7
Cc1cc(C(F)(F)F)n2nc(N)c(N=Nc3cccc(C(F)(F)F)c3)c2n1	11
COc1ccc(S(=O)(=O)Nc2ccc(-c3cn4ccsc4n3)cc2)cc1C	4
COc1ccc(OC)c(NC(=O)c2c(NCc3ccc(OC)c(OC)c3)sc3c2CCC3)c1	3
SMILES	ROC1-CUL1 inh
NC(=O)CC(C(=O)O)N1C(=O)/C(=C/c2cccc(Br)c2)SC1=S (configuration not stated)	33*
CCNS(=O)(=O)Cc1cccc(C)c1	-4
CCOc1cc(/C=C2\C(=O)NN(c3ccccc3)C2=O)cc(Cl)c1OCCCOc1ccc(Cl)cc1	2
O=C1N(CC2CCC2)CCCC12CCN(Cc1ccc(F)cc1F)C2 (configuration not stated)	10
Cc1ccccc1/C=C/C(=O)C1C=C(Br)C=CC(=O)C1=O (configuration not stated)	-2
Cc1cccc(OCC(=O)NNC(=O)CCCCC(=O)NNC(=O)COc2cccc(C)c2)c1	2
O=C(CSc1nc2ccccc2c(=O)[nH]1)c1ccc(Cl)cc1	2
COc1cc(C(=O)NCC2OCCc3ccccc32)cc(OC)c1OC (configuration not stated)	10
O=c1c2[nH]c3ccccc3c2nc(SCc2cccc(F)c2)n1-c1ccccc1	-8
COc1cc(/C=C2/C(=N)N3N=C(c4ccco4)SC3=NC2=O)cc(OC)c1OC	18
CCN=C1CC=CC=C(C(=O)/C=C/c2ccccc2OCC)C1=O	8
CCC1C(=O)C=C2N(C1=O)c1ccc(Cl)cc1C2(C)C (configuration not stated)	-9
COc1ccccc1/C=C1\C(=O)NN(c2cccc(Cl)c2)C1=O	6
Cc1cc(/C=C2\SC(=Nc3ccc(F)cc3)NC2=O)c(C)n1-c1ccc(S(N)(=O)=O)cc1	-5
CCOC(=O)c1cc(-c2ccc(/C=C(\C#N)c3nc4ccc(C)cc4[nH]3)o2)ccc1Cl	-4
Cc1ccc(CC(C)CC(=O)NC2CCCCC2)cc1 (configuration not stated)	2
O=C1C=C(c2ccccc2)OC(=O)C1	1
COc1ccc(/C=C2\C(=O)NN(c3ccc(Cl)cc3)C2=O)cc1OC	19
O=C(/C=C/c1ccco1)Nc1scc(-c2cccs2)c1C(=O)O	28*
COc1c(I)cc(I)cc1/C=C1/C(=O)NN(c2ccc(Cl)cc2)C1=O	47*
O=C1NN(c2ccccc2)C(=O)/C1=C/c1cc(Br)ccc1OCCCOc1ccc(Cl)cc1	18
